Results as given in PMC8384837, “Expanding the binding specificity for RNA recognition by a PUF domain”.

The sequences below were run against PUM1 PUF domain R4-PYT (Homo sapiens, UniProt Q14671 828-1176, N971P;H972Y;Q975T) (assay: yeast three-hybrid, YBZ-1, SC-Leu-His + 0.5 mM 3-AT, 4 days). Settings: tags: N-Gal4 AD-HA kept; label: inside an RPR1-promoter hybrid RNA with tandem MS2 sites; ssRNA.
Method in brief: (§1)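 Sequencing with Illumina followed PCR amplification of the repeat regions from transformants grown four days on SC-Leu (input) or SC-Leu-His + 0.5 mM 3-AT (selection). The transformants were strain YBZ-1 with a LexA–MS2 coat fusion and a HIS3 reporter, carrying Pumilio-1 PUF domain libraries and matching RNA elements. The interaction score is the log change in variant frequency from input to selection, computed in log2 with a pseudocount of 1 for absent variants.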

Row | Sequence | binding signal
1 | GGCUAGAACUAGUGGAUCCCCCGGCGCCCGGCGGCUCGAGCCCGGGUAAGUGUAAAUAGUCUGCAUGCCGCCGGGCGCCAUGCCUGCAGGUCGACUCUAGAAAACAUG | 4.57 log2 enrichment (interaction score)
2 | GGCUAGAACUAGUGGAUCCCCCGGCGCCCGGCGGCUCGAGCCCGGGUAAGUGUACAUAGUCUGCAUGCCGCCGGGCGCCAUGCCUGCAGGUCGACUCUAGAAAACAUG | 6.02 log2 enrichment (interaction score)
3 | GGCUAGAACUAGUGGAUCCCCCGGCGCCCGGCGGCUCGAGCCCGGGUAAGUGUAUAUAGUCUGCAUGCCGCCGGGCGCCAUGCCUGCAGGUCGACUCUAGAAAACAUG | 7.53 log2 enrichment (interaction score)

What follows are sequences tested against PUM1 PUF domain R1-KGQ (Homo sapiens, UniProt Q14671 828-1176, S863K;R864G) in the same assay as above. Settings: tags: N-Gal4 AD-HA kept; label: inside an RPR1-promoter hybrid RNA with tandem MS2 sites; ssRNA.
Method in brief: as §1

Row | Sequence | binding signal
4 | GGCUAGAACUAGUGGAUCCCCCGGCGCCCGGCGGCUCGAGCCCGGGUAAGUGUAAAUUGUCUGCAUGCCGCCGGGCGCCAUGCCUGCAGGUCGACUCUAGAAAACAUG | 5.42 log2 enrichment (interaction score)
5 | GGCUAGAACUAGUGGAUCCCCCGGCGCCCGGCGGCUCGAGCCCGGGUAAGUGUAAAUGGUCUGCAUGCCGCCGGGCGCCAUGCCUGCAGGUCGACUCUAGAAAACAUG | 2.56 log2 enrichment (interaction score)
6 | GGCUAGAACUAGUGGAUCCCCCGGCGCCCGGCGGCUCGAGCCCGGGUAAGUGUAAAUCGUCUGCAUGCCGCCGGGCGCCAUGCCUGCAGGUCGACUCUAGAAAACAUG | 4.94 log2 enrichment (interaction score)

The sequences below were run against PUM1 PUF domain R4-WSA (Homo sapiens, UniProt Q14671 828-1176, N971W;H972S;Q975A) in the same assay as above. Settings: tags: N-Gal4 AD-HA kept; label: inside an RPR1-promoter hybrid RNA with tandem MS2 sites; ssRNA.
Method in brief: as §1

Row | Sequence | binding signal
7 | GGCUAGAACUAGUGGAUCCCCCGGCGCCCGGCGGCUCGAGCCCGGGUAAGUGUAAAUAGUCUGCAUGCCGCCGGGCGCCAUGCCUGCAGGUCGACUCUAGAAAACAUG | 1.33 log2 enrichment (interaction score)
8 | GGCUAGAACUAGUGGAUCCCCCGGCGCCCGGCGGCUCGAGCCCGGGUAAGUGUACAUAGUCUGCAUGCCGCCGGGCGCCAUGCCUGCAGGUCGACUCUAGAAAACAUG | 2.8 log2 enrichment (interaction score)
9 | GGCUAGAACUAGUGGAUCCCCCGGCGCCCGGCGGCUCGAGCCCGGGUAAGUGUAUAUAGUCUGCAUGCCGCCGGGCGCCAUGCCUGCAGGUCGACUCUAGAAAACAUG | 2.96 log2 enrichment (interaction score)
